Screens: PubChem, The Scripps Research Institute Molecular Screening Center
ADAM17 inh = ADAM17 inhibition, QFRET primary screen; recombinant ADAM17, EDANS/DABCYL FRET peptide cleavage; inhibition, % at 6.95 µM; actives 0.83% (n = 370,000);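 active = inhibition above the mean of compounds lying between control limits plus 3 SD, set per campaign, cut at about 8.5% in these data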;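 also: 0% = DMSO-only wells as the low control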
KLK7 zymogen act = activators of human kallikrein-7 zymogen; P49862; purified proKLK7, EDANS-DABCYL substrate fluorescence; 100% is mature enzyme control, 0% vehicle; activation, % at 7 µM; actives 0.9% (n = 370,000); AID 652039;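 active = activation above the mean of all tested compounds plus 3 SD, computed per campaign excluding outliers beyond control limits, cut at about 13% in these data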
PLCg1 inh = blocks human PLC-gamma1 enzyme activity. P19174. purified PLC-gamma1, fluorogenic substrate, fluorescence. inhibition, % at 12.2 µM. actives 0.84% (n = 370,000)
PLCb3 inh = inhibitors of human phospholipase C beta3; Q01970; Purified PLC-beta3, fluorogenic substrate, fluorescence; inhibition, % at 12.2 µM; actives 0.18% (n = 370,000); in the data active = inhibition above about 11%;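 also: 0% = median of compound wells on plate and 100% = full blocker control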
ADAM10 inh = inhibitors of human ADAM10. actives 0.62% (n = 370,000). O14672. recombinant ADAM10, EDANS/DABCYL FRET peptide cleavage, 3 h. AID 720582. inhibition, % at 7 µM;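 active = inhibition above a per-campaign cutoff equal to the mean of compounds falling between control-based bounds plus 3 SD, cut at about 20% in these data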;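 also: 0% = DMSO wells while the 100% control is not disclosed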
PLCg1 ctr = inhibits human PLC-gamma1 in PLC-beta3 counter-screen. shares compounds with PLCg1 inh. purified PLC-gamma1, fluorogenic substrate, fluorescence. inhibition, % at 12.3 µM. actives 3.1% (n = 3,300). AID 743258
PLCbeta3 conf = human PLC-beta3 inhibition, confirmation | purified PLC-beta3, fluorogenic substrate fluorescence | shares compounds with PLCg1 inh | inhibition, % at 12.3 µM | actives 1% (n = 3,300); in the data active = inhibition above about 11%
* hit, by the source's call. Most compounds without a hit are left out; they make up all but 2.9% or so of the library. Rule as the data show it, unless noted: active = inhibition above about 9.5%; inactive = the rest.

Screening O=C(CC(=O)NN=C1CCCCCC1)NCc1cccnc1 returned ADAM17 inh 6, KLK7 zymogen act 0, PLCg1 inh 10*, PLCb3 inh 6, ADAM10 inh 11, PLCg1 ctr 1 and PLCbeta3 conf 1.
Screening CC(c1nccs1)N(C)C(=O)CCc1nnc(CCc2ccccc2)o1 (stereo not drawn) returned ADAM17 inh 6, KLK7 zymogen act 0, PLCg1 inh 12*, PLCb3 inh 3, ADAM10 inh 2, PLCg1 ctr 2 and PLCbeta3 conf -2.
Cc1cccc(C)c1Nc1ncnc2ccccc12 was read as ADAM17 inh 4, KLK7 zymogen act -1, PLCg1 inh 9.7*, PLCb3 inh 0, ADAM10 inh -8, PLCg1 ctr -3 and PLCbeta3 conf -1.
Screening COc1ccc(CN=C2NC(=O)CC(C(=O)Nc3cc(C)cc(C)c3)S2)cc1 (stereo not drawn) returned ADAM17 inh 1, KLK7 zymogen act 0, PLCg1 inh 9, PLCb3 inh 17*, ADAM10 inh 5, PLCg1 ctr 1 and PLCbeta3 conf 1.
Screening O=C(CCc1ccccc1)N1CCCC(Nc2ccc(F)cc2)C1 (stereo not drawn) returned ADAM17 inh -3, KLK7 zymogen act 0, PLCg1 inh 11*, PLCb3 inh 1, ADAM10 inh 9, PLCg1 ctr -1 and PLCbeta3 conf 2.
For CCOC(=O)[C@]12CCCC=C1N(CCCOC)C(=O)[C@@H]2CC(=O)N1CCCC1 the results were ADAM17 inh -1, KLK7 zymogen act 0, PLCg1 inh 0, PLCb3 inh 2 and ADAM10 inh -2.
Screening CC(OC(=O)c1ccccn1)C(=O)Nc1ccc(C(F)(F)F)cc1 (stereo not drawn) returned ADAM17 inh -3, KLK7 zymogen act 0, PLCg1 inh -1, PLCb3 inh -5 and ADAM10 inh -14.
`CN1C2CCCC1CC(NC(=O)c1nn(C)c3ccccc13)C2` (stereo not drawn) gave ADAM17 inh -5, KLK7 zymogen act 0, PLCg1 inh 0, PLCb3 inh 3 and ADAM10 inh -12.
`CCOc1ccc(NC(=O)CN(C)C(=O)c2ccc(-c3ccc(C(C)=O)cc3)o2)cc1OCC` gave ADAM17 inh -41, KLK7 zymogen act 6, PLCg1 inh -21, PLCb3 inh -32 and ADAM10 inh -114.
Screening COCC#Cc1ccc(CC[C@H]2O[C@H]3CC[C@@H](CO)O[C@H]3C[C@H]2n2cc(C3CC3)nn2)cc1 returned ADAM17 inh 5, KLK7 zymogen act 0, PLCg1 inh 0, PLCb3 inh 4 and ADAM10 inh -1.
Screening O=C(CSc1nnc(C2CC2)n1C1CC1)c1cc(F)ccc1F returned ADAM17 inh -1, KLK7 zymogen act 0, PLCg1 inh -2, PLCb3 inh 0 and ADAM10 inh 4.
CC1Cc2nc(SCC(=O)Nc3ccc(F)cc3F)n(C)c(=O)c2S1 (stereo not drawn) was read as ADAM17 inh 4, KLK7 zymogen act 0, PLCg1 inh 13*, PLCb3 inh 7, ADAM10 inh 3, PLCg1 ctr -7 and PLCbeta3 conf -4.
For O=C(NC1CCCCN(Cc2cccc(F)c2)C1=O)c1cccc(C(F)(F)F)c1 (stereo not drawn) the results were ADAM17 inh 2, KLK7 zymogen act 0, PLCg1 inh 0, PLCb3 inh 0 and ADAM10 inh 5.
For C/C(=N\Nc1nncc2ccccc12)c1cccc(OC(F)F)c1 the results were ADAM17 inh -1, KLK7 zymogen act 0, PLCg1 inh 0, PLCb3 inh -9 and ADAM10 inh 0.
`CN1c2ccc(C#CC3CC3)cc2[C@@H]2[C@@H](CCN2C(=O)C2CCOCC2)[C@H]1CO` gave ADAM17 inh -8, KLK7 zymogen act 0, PLCg1 inh -40, PLCb3 inh -54 and ADAM10 inh -28.
`Nc1ccc(-c2nc3ccc([N+](=O)[O-])cc3[nH]2)cc1` gave ADAM17 inh 3, KLK7 zymogen act 0, PLCg1 inh -12, PLCb3 inh -15 and ADAM10 inh 7.
For COCC(=O)Nc1cc([N+](=O)[O-])ccc1OC the results were ADAM17 inh -3, KLK7 zymogen act 0, PLCg1 inh 13*, PLCb3 inh 5, ADAM10 inh 2, PLCg1 ctr -3 and PLCbeta3 conf 0.
Screening CC(C)NC(=O)c1cc2cc([N+](=O)[O-])ccc2s1 returned ADAM17 inh 8, KLK7 zymogen act 0, PLCg1 inh 14*, PLCb3 inh 12*, ADAM10 inh 10, PLCg1 ctr -3 and PLCbeta3 conf 4.
For C=CCN(C(=O)CNC(=O)c1cccs1)C(C(=O)NC1CCCCC1)c1cccnc1 (stereo not drawn) the results were ADAM17 inh 2, KLK7 zymogen act -1, PLCg1 inh 9.7*, PLCb3 inh 8, ADAM10 inh 5, PLCg1 ctr 8 and PLCbeta3 conf 5.
Screening Cc1cc(C)n(CCOc2nonc2N)n1 returned ADAM17 inh 1, KLK7 zymogen act -1, PLCg1 inh 11*, PLCb3 inh 12*, ADAM10 inh -3, PLCg1 ctr -3 and PLCbeta3 conf 0.
COc1ccc(C(=O)Nc2ccc(S(=O)(=O)Nc3ncccn3)cc2)cc1OC was read as ADAM17 inh 2, KLK7 zymogen act 0, PLCg1 inh 4, PLCb3 inh 14*, ADAM10 inh 12, PLCg1 ctr -9 and PLCbeta3 conf -5.
Screening COc1cccc(NC(=O)CN(c2ccc(C)cc2)S(=O)(=O)c2c(C)nn(C)c2C)c1 returned ADAM17 inh 4, KLK7 zymogen act 0, PLCg1 inh 2, PLCb3 inh 12*, ADAM10 inh 11, PLCg1 ctr -2 and PLCbeta3 conf 2.
`O=C1CC(c2ccsc2)Sc2ccccc2N1` (stereo not drawn) gave ADAM17 inh -3, KLK7 zymogen act 0, PLCg1 inh -2, PLCb3 inh -6 and ADAM10 inh -7.
`CC1CCCCN1C(=O)C(Cc1ccccc1)N1C(=O)C2CCCCC2C1=O` (stereo not drawn) gave ADAM17 inh 3, KLK7 zymogen act 0, PLCg1 inh 11*, PLCb3 inh 11*, ADAM10 inh 3, PLCg1 ctr -3 and PLCbeta3 conf -3.
`CSc1nc(C)c2c(n1)N(c1ccc(C(C)C)cc1)CC2` gave ADAM17 inh -3, KLK7 zymogen act -1, PLCg1 inh -1, PLCb3 inh -2 and ADAM10 inh 1.
CSc1nnc(-c2cc3c(s2)-c2ccccc2CC3)o1 was read as ADAM17 inh inactive, KLK7 zymogen act -152, PLCg1 inh inactive, PLCb3 inh inactive and ADAM10 inh inactive.
